High-throughput results from PubChem.
Compounds with a hit are over-represented: about 7.9% of the library has one in this group of screens.
HCMV inh: blocks human cytomegalovirus replication; HFF cells, HCMV-luciferase reporter, 72 h; hits give low values; activity change, negative = inhibition, % at 57.5 µM; AID 1259415; 4.5% of 410,000 active; in the data active = activity change below about -60%; inconclusive = no clear call, values can overlap the other calls; inactive = above about -39%
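After 16 h attachment at 37C, HFF cells received test compound and HCMV-luciferase (1 PFU/cell); reporter luminescence read 72 h later, data normalized against buffer-only and known inhibitor Salinomycin.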
LASV entry inh: inhibitors of Lassa virus binding or cell entry; Lassa virus pseudotype entry inhibition, cell reporter; Potency, µM (top dose mostly 37.9 µM), for inactives: at the top dose activity change, negative = inhibition, most hits filed as inhibitors; 1.2% of 300,000 active; AID 540256; calls by dose curve; tested in HEK293 cells; also: potency is read from the fitted curve at half-maximal effect; nearly all actives have a fitted effect of over 50% in size
Marburg entry inh: Marburg virus entry inhibition. Marburg virus pseudotyped entry inhibition, cell reporter. 1.8% of 300,000 active. Potency, µM (top dose mostly 37.8 µM), for the others: top-dose activity change, negative = inhibition, actives largely listed as inhibitors; calls by dose curve; tested in HEK293 cells; also: potency is read from the fitted curve at half-maximal effect
FMDV inh: blocks foot and mouth disease virus. 1.2% of 410,000 active. Potency, µM (top dose mostly 57.9 µM), without a hit: top-dose activity change, negative = inhibition, usual class: inhibitors. FMDV antiviral cell-based qHTS; calls by dose curve; tested in HEK293T cells; also: read-out not given here; potency is read from the fitted curve at half-maximal effect; nearly all actives have a fitted effect of over 45% in size
HCV inhibitor: blocks hepatitis C virus; Huh7.5.1 HCVcc-Cre infection, luciferase reporter, 44 h; Potency, µM (titrated, usually from 41.8 µM), without a hit: at the top dose activity change, negative = inhibition, hits mostly inhibitors; 3.4% of 340,000 active; AID 651820; active = well fitted inhibition curve with a large enough effect; inconclusive = small, poorly fitted or top-dose-only effect, or another doubt; inactive = no such curve, though single readings can be large or run the other way; also: potency is read from the fitted curve at half-maximal effect
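After 44 h co-culture of compound, cells and HCVcc-Cre (~0.5 moi), substrate is added for 15 min at room temperature and luciferase measured over 15 sec. Cells were seeded at 1,000/well and pre-cultured 4 h.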
* hit, by the source's call; ? = inconclusive; / = not tested or not shown; [ ] = another dose, or the depositor's remark. % is scaled to controls: 0 for no effect and ±100 for the full control effect.

SMILES	HCMV inh	LASV entry inh	Marburg entry inh	FMDV inh	HCV inhibitor
Cc1ccc(CNC(=O)c2cc(Sc3ccc(F)cc3F)nc3ccccc23)cc1	-66.2*	?	/	-13.2%	/
COC(=O)c1ccc(C(C(=O)NCc2ccccc2)N(Cc2cccs2)C(=O)c2cnccn2)cc1 (stereo not given)	3.8	-4.9%	?	-10.8%	12.5%
Nc1c(N(Cc2ccco2)C(=O)c2ccc(Cl)cc2)c(=O)[nH]c(=O)n1Cc1ccccc1	-70.8*	-1.8%	-6.5%	-3.1%	31.2%
COc1ccc(NC(=O)c2sc3nc4c(cc3c2N)N2CCC4CC2)cc1OC	-3.8	?	/	?	/
COc1ccc(CNC(=O)N2CCN(c3cccc(Cl)c3)CC2)cc1OC	-0.6	/	-24.8%[46.1 µM]	?	?
Cc1ccc2[nH]c(CN3CCC(CO)(CC4CCCCO4)CC3)c(C)c2c1 (stereo not given)	-69.9*	5.01µM*	?	-20.5%	-15.2%
COC(=O)c1cccc(Nc2c(-c3ccc(O)c(OC)c3)nc3nc[nH]n23)c1	0.3	-26.7%[46.1 µM]	/	-17.8%	/
COc1ccc(-c2noc(N3CCN(c4ccc(C)cc4)C(C)C3)n2)cc1OC (stereo not given)	-0.2	25.3%[46.1 µM]	/	?	/
Clc1ccc(CSc2nccn2Cc2ccccc2)cc1	?	-23.9%	?	-26.4%	?
CC1Sc2ccc(S(=O)(=O)CCC(=O)N3CCN(c4ccccc4F)CC3)cc2NC1=O (stereo not given)	-69.9*	?	?	?	?
Cc1ccc(CNc2nc(NCC3CC3)nc3ccsc23)c(C)c1	-77.1*	/	/	?	/
Cc1ccc(N(Cc2cccs2)C(=O)c2ccc(Br)o2)cc1	23.1	10.5%[46.1 µM]	0.6%[46.1 µM]	-16.1%	/
Cc1ccc(Cl)cc1N1CCN(c2cccc[n+]2C)CC1	-92.6*	1.5%	?	-21.4%	0.6%
O=C(NCCc1c[nH]c2ccccc12)C1CCC(Cn2c(=S)[nH]c3ccccc3c2=O)CC1 (stereo not given)	-67.7*	?	?	-5.4%	4.47µM*
N#Cc1cc2cc3c(cc2nc1SCC(=O)N1CCOCC1)OCCO3	-61.1*	?	?	?	4.0%
COC(=O)Nc1nc(-c2ccc(F)cc2)c(C)s1	?	?	-3.7%	20.8%	?
Cc1nnsc1C(=O)Oc1ccc(Cl)cc1	4.1	12.4%[46.1 µM]	-4.8%[46.1 µM]	3.0%	/
CCOc1cc2sc(N3CCC(C(=O)Nc4ccc(C(C)C)cc4)CC3)nc2cc1Br	149.8	/	?	53.8%	/
Cn1c(=O)c2c(nc(N/N=C/c3cccs3)n2Cc2ccccc2)n(C)c1=O	?	?	-17.5%	25.1µM*	?
CC(C)C1N(c2ccccc2)C(N)=C(C#N)C1(C#N)C#N (stereo not given)	-65.6*	-18.4%	-21.1%	?	?
Cc1cccc(N2CCN(C(=O)c3ccc4nc(N5CCC(C)CC5)sc4c3)CC2)c1C	14.9	?	?	-23.8%	/
O=C(CSc1nnc(-c2cccnc2)n1Cc1ccco1)Nc1cccc(O)c1	2.4	12.8%	?	-6.1%	24.3%
Fc1ccc(Nc2nc(N3CCOCC3)nc(N3CCOCC3)n2)cc1Cl	-4.9	/	/	-22.5%	-15.6%
CCc1ccc(C(=O)c2cn(CC(=O)Nc3cccc(C)c3C)c3nc(C)ccc3c2=O)cc1	10.8	15.1%[46.1 µM]	/	-1.3%	/
CC(=O)N1CCOc2cc(S(=O)(=O)NCc3ccc(C)cc3)c(C)cc21	?	?	/	58.7%	/
SMILES	HCMV inh	LASV entry inh	Marburg entry inh	FMDV inh	HCV inhibitor
COc1ccc(NC(=O)C2CCN(S(=O)(=O)c3ccc4c(c3)CCCC(=O)N4)CC2)cc1OC	37.7	-17.5%[46.1 µM]	/	-14.1%	/
O=C(O)CCCN=C1NC2(CCCC2)CC2=C1CCCC2	/	/	-0.1%	/	/
CCCN(CCC)CCNC(=O)Cn1ncc2c([nH]c3ccc(C)cc32)c1=O	13.1	18.3%[46.1 µM]	/	-6.4%	/
NC(N)=NCc1cccc(I)c1	-65.7*	?	?	?	7.08µM*
COc1ccc(CCNC(=O)CN2CCN(c3cccc(Cl)c3)CC2)cc1OC	10.8	-8.5%	-29.2%	-26.9%	10µM*
CC(C)c1cc(C(=O)NC2CCCc3c2cnn3-c2ccccc2F)no1 (stereo not given)	-88.1*	/	/	-26.7%	11.2µM*
CC(NC(=O)CCSc1nc(-c2ccco2)cc(C(F)(F)F)n1)c1ccccc1 (stereo not given)	?	-21.7%	?	-29.2%	?
C=CCn1c(NCCc2ccccc2)nc2c1c(=O)n(C)c(=O)n2C	-82.1*	?	?	25.1µM*	?
O=C(NCc1cccs1)c1nn(-c2ccccc2Cl)nc1CO	-23.1	?	-20.7%[46.1 µM]	-19.3%	/
O=c1[nH]c(=O)n(-c2ccc(F)cc2)c2c1C(C(F)(F)F)(C(F)(F)F)N=C(c1ccc(F)cc1)N2	-99.4*	?	?	10µM*	12.6µM*
Cc1nn2c(COc3ccc(NC(=O)c4ccccc4Cl)cc3)nnc2c2ccccc12	-18.4	?	7.08µM*	-28.2%	?
COc1ccc2ccccc2c1CN1CCOc2ccc(CN3CCN(CCO)CC3)cc2C1	/	/	/	-5.4%	/
COc1cccc(CN(C)CC(=O)Nc2cc(S(=O)(=O)N3CCCC3)ccc2Cl)c1OC	-33.4	?	?	?	2.82µM*
COc1ccc(N(CC(=O)Nc2ccc3c(c2)OCCO3)S(=O)(=O)c2cccc(C)c2)cc1	-76.9*	?	?	-6.6%	?
O=C(N/N=C\c1cn(-c2ccccc2)nc1-c1ccccc1)c1ccc2c(c1)OCO2	-12.8	-15.7%	?	-10.0%	12.6µM*
CCc1noc(C)c1C(=O)Nc1nc(-c2ccc(OC)c(OC)c2)cs1	-25.5	?	?	17.8µM*	?
COc1ccccc1CNc1nc(NCCNC(C)=O)c2sccc2n1	19.5	/	/	-15.7%	/
CC(=O)c1ccc(N2CCN(C(=O)CCCCn3c(=O)[nH]c4ccccc4c3=O)CC2)cc1	8.8	-2.0%[46.1 µM]	/	?	/
Cc1ccc(NC(=O)Cn2c(C)cc(C)c(C#N)c2=O)cc1F	2.7	-5.1%[46.1 µM]	/	-12.2%	/
O=C(c1ccc(Cl)s1)N1CCN(c2nc3ccccc3s2)CC1	-27.8	/	3.6%	?	8.2%
CCCNC(=O)NS(=O)(=O)c1ccc(Cl)cc1	55.0	13.7%	-11.8%	?	-9.5%[8.37 µM]
CCCn1c(=N)n(CC(O)COc2cccc(C)c2)c2ccccc21 (stereo not given)	11.8	-19.9%	8.2µM*	?	?
O=C(/C=C\Nc1ccc2c(c1)OCO2)c1ccccn1	-80.9*	0.447µM*	?	2µM*	14.5%
CC(C)c1cc(C(=O)N2CCCC(N3CCN(c4ccc(F)cc4)CC3)C2)n(C)n1 (stereo not given)	-63.9*	/	/	?	?
CCOc1ccccc1OCCNC(C)Cc1ccc(OC)c(S(N)(=O)=O)c1 (stereo not given)	4.2	/	/	/	/
CCCOCc1cc(CN2CCN(c3cccc(Cl)c3)CC2)c(O)c2ncccc12	-96.7*	?	?	-23.5%	/
O=C(Nc1ccc(N2CCCC2)cc1)c1cccc(-c2cc3ccccc3oc2=O)c1	-63.3*	?	?	0.0%	-3.9%
COC[C@@H]1CCCN1[C@@H]1C[S+](=O)([O-])N[C@@H]1COCc1ccccc1	/	-1.9%[46.1 µM]	/	/	/
CCC(NC(=O)c1cc(COc2cncc(Cl)c2)on1)c1ccncc1 (stereo not given)	?	/	/	-16.0%	?
